Measurements taken from PubChem BioAssay.
Calls of active or inactive are those of the source.

Legend:
[1] = test system: Human papillomavirus type 1a protein E7 (residues 44-93); experiment: HPV1a E7 fragment binders on microarrays, primary screen, biochemical, small-molecule microarray, residues 44-93, 635 nm fluorescence (AID 1108); conditions: small-molecule microarray binding, fluorescence 635 nm; higher = more signal;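 also: E7 fragment applied at 1 µg/mL in TBST for 1 h at 4 C; score combines spot fluorescence with its signal to noise ratio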
[2] = modulators of HCV replicon luciferase signal, primary screen, HCV replication inhibitor project, Huh7 cells, luciferase reporter (AID 1109); conditions: 48 h, higher = more signal;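 also: huh7 hepatoma cells harbouring a luciferase neomycin HCV replicon reporter; luciferase luminescence as measure of HCV replicon replication; test concentration not given here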
[3] = biological target: Left-right determination factor 2 (Homo sapiens) (UniProt O00292); experiment: LEFTY2 binders on small-molecule microarrays, primary screen, biochemical, small-molecule microarray, 635 nm fluorescence scan (AID 1110); conditions: LEFTY2 binding, higher = more signal
Chain of Left-right determination factor 2 (Homo sapiens) (O00292 whole entry, looked up): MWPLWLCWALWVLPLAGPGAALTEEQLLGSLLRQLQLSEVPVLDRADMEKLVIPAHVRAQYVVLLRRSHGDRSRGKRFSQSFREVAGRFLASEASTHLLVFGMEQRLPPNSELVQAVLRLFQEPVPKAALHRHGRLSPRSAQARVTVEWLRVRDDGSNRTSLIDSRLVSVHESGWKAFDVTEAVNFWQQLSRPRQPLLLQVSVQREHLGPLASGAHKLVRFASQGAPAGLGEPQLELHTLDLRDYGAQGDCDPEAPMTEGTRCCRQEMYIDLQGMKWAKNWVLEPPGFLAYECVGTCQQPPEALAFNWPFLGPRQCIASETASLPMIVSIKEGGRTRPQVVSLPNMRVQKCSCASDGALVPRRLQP

[4] = biological target: Calmodulin-1 (Homo sapiens) (UniProt P0DP23); experiment: CALM1 binders on microarrays, EGTA buffer, profiling panel, biochemical, small-molecule microarray, Cy5-labelled CALM1 (AID 1111); conditions: Cy5-CALM1 binding fluorescence, higher = more signal;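 also: labelled calmodulin applied in Tris saline Tween buffer holding calcium plus EGTA and DTT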
[5] = biological target: Calmodulin-1 (Homo sapiens) (UniProt P0DP23); experiment: calcium-bound CALM1 binders on microarrays, profiling panel, artefact control for SMM control-protein annotation, biochemical, small-molecule microarray, Cy5-labelled CALM1, plus calcium (AID 1112); conditions: Cy5-CALM1 binding fluorescence, higher = more signal;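 also: score merges spot fluorescence with signal to noise from triplicate slides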
[6] = small-molecule microarray binders of probe aWnt5a, primary screen, biochemical, biotinylated probe, 635/667 nm fluorescence (AID 1113); conditions: higher = more signal;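 also: score merges 667 nm fluorescence intensity with signal-to-noise per printed feature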
[7] = small-molecule microarray binders of probe aShh, primary screen, biochemical, biotinylated probe, 635/667 nm fluorescence (AID 1114); conditions: higher = more signal;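 also: probe is biotin-labelled aShh protein from a stem cell growth factor screen; measures binding of labelled protein to compounds printed on the slide; score merges feature fluorescence at 667 nm with signal-to-noise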
[8] = small-molecule microarray binders of probe aNog, primary screen, biochemical, biotinylated probe, 635/667 nm fluorescence (AID 1115); conditions: higher = more signal;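 also: probe is biotinylated aNog protein used at 0.15 µg/mL for 1 h at 4 C; z-score combines 667 nm fluorescence of each spot with its signal to noise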
[9] = biological target: Torsin-1A-interacting protein 1 (Homo sapiens) (UniProt Q5JTV8); experiment: LAP1 binders from COS7 cell lysate, primary screen, small-molecule microarray, 635/667 nm fluorescence (AID 1116); conditions: COS7-hLAP1 lysate binding, 635 nm fluorescence, higher = more signal
Chain of Torsin-1A-interacting protein 1 (Homo sapiens) (Q5JTV8 whole entry, looked up): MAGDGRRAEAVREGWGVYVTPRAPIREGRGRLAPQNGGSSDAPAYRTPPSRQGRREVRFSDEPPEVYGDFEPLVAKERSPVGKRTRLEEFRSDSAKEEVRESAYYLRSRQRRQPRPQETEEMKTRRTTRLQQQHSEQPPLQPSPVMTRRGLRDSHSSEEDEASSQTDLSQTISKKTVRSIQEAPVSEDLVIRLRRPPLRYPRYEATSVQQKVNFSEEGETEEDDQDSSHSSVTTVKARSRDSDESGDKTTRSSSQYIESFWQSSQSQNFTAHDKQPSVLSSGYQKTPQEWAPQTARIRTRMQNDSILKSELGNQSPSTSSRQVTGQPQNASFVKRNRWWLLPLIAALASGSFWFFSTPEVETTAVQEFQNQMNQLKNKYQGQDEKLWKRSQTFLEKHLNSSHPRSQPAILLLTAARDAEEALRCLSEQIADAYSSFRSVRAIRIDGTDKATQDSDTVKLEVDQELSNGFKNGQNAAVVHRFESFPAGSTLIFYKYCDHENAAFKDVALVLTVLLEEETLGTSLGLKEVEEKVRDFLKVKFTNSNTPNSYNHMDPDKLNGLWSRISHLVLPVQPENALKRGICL

[10] = biological target: Alpha-bungarotoxin (Bungarus multicinctus) (UniProt P60615); experiment: alpha-bungarotoxin binders on microarray, profiling panel, artefact control for SMM control protein annotation, biochemical, small-molecule microarray, Alexa647 label, 635/667 nm fluorescence (AID 1117); conditions: alpha-BTX-A647 binding fluorescence, higher = more signal
Chain of Alpha-bungarotoxin (Bungarus multicinctus) (P60615 whole entry, looked up): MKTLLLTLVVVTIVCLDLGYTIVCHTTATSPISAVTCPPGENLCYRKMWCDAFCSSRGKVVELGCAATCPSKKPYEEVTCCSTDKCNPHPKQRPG

Albumin (Bos taurus) = Albumin (Bos taurus) (UniProt P02769); experiment: bovine serum albumin binders on microarray, profiling panel, artefact control for SMM control protein annotation, biochemical, small-molecule microarray, Alexa647 label, 635/667 nm fluorescence (AID 1118); conditions: BSA-A647 binding, fluorescence 635 nm, higher = more signal;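 also: score merges 667 nm emission intensity and signal-to-noise per printed compound spot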
Chain of Albumin (Bos taurus) (P02769 whole entry, looked up): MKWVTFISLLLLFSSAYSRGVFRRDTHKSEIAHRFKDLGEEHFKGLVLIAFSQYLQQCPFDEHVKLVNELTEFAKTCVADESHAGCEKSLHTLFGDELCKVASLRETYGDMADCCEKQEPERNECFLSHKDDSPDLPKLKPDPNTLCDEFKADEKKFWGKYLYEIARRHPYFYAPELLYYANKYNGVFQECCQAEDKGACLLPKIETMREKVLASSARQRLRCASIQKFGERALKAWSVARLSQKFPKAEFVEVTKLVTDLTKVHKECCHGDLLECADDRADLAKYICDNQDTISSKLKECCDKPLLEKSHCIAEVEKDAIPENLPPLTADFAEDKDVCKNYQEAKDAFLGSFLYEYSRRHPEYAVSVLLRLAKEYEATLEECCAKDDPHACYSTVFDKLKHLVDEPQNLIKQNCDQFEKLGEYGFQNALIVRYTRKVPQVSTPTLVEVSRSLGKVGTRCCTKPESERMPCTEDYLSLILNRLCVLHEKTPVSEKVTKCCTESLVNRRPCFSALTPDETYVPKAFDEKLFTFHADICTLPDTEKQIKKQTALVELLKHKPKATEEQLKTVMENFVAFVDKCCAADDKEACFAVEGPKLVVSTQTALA

[11] = small-molecule microarray binders of probe aXIP, primary screen, biochemical, NeuroSMM set, 635/667 nm fluorescence (AID 1119); conditions: higher = more signal, called active from +8 up or from −8 down;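 also: probe is the protein aXip251-270 applied at 1 µg/mL to compound-printed slides; binding of probe to printed compounds measured as 667 nm fluorescence plus signal to noise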
[12] = small-molecule binders of probe aNOTCH3, primary screen, biochemical, small-molecule microarray, 635/667 nm fluorescence (AID 1120); conditions: higher = more signal;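 also: probe is a biotin-tagged antibody raised against NOTCH3 rather than NOTCH3 protein; score merges spot fluorescence near 667 nm with spot signal to noise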
[13] = small-molecule binders of probe aNOTCH2, primary screen, biochemical, small-molecule microarray, 635/667 nm fluorescence (AID 1121); conditions: higher = more signal;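 also: score merges feature fluorescence read at 667 nm with its signal to noise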
[14] = biological target: Carbonic anhydrase 2 (Homo sapiens) (UniProt P00918); experiment: CAII small-molecule binders, profiling panel, biochemical, small-molecule microarray, Alexa647-labelled CAII (AID 1122); conditions: CAII-A647 binding fluorescence, higher = more signal
[15] = COS7 lysate on small-molecule microarray, probe aHis, 635 nm (AID 1123); conditions: COS7 cell lysate, fluorescence, higher = more signal;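 also: z-score combines 667nm fluorescence intensity with signal-to-noise per printed compound spot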
[16] = compound binding in COS7 lysate, probe aLAP1, primary screen, cell lysate, small-molecule microarray (AID 1124); conditions: probe aLAP1, fluorescence, higher = more signal;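 also: lysate comes from COS7 cells expressing LAP1 and is applied at 0.3 µg/mL; score merges spot fluorescence near 667 nm with signal-to-noise over triplicate slides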
Sam68 (KHDRBS1) = experiment: Sam68 small-molecule binders, primary screen, biochemical, small-molecule microarray, 635 nm fluorescence (AID 1125); conditions: small-molecule microarray binding, higher = more signal;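 also: score merges 667 nm channel intensity with signal to noise over triplicate slides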
[17] = test system: Chordin-like protein 2 (CHRDL2); experiment: CHRDL2 small-molecule binders, primary screen, biochemical, small-molecule microarray, 635 nm fluorescence (AID 1126); conditions: small-molecule microarray binding, fluorescence 635 nm; higher = more signal;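 also: printed compound slides probed with Chrdl2 protein at 4 µg/mL for 1 h at 4 C; score merges 667 nm emission intensity with signal to noise over three replicate slides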
[18] = biological target: Concanavalin-A (Canavalia ensiformis) (UniProt P02866); experiment: ConA small-molecule binders, primary screen, artefact control for SMM control protein annotation, biochemical, small-molecule microarray, Alexa647 label, 635 nm (AID 1127); conditions: ConA-A647 binding fluorescence, higher = more signal;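 also: z combines 667 nm emission intensity with signal-to-noise across three replicate slides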
Chain of Concanavalin-A (Canavalia ensiformis) (P02866 whole entry, looked up): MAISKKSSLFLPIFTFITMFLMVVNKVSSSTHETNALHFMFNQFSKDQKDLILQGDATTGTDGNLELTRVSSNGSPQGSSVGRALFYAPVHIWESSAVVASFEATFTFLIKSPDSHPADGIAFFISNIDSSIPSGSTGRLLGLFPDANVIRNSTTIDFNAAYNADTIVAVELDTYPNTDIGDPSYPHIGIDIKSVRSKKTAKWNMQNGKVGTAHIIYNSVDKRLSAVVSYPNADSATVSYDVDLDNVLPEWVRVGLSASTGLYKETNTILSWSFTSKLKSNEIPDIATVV

Compound | composite z-score [1] | z-score [2] | composite z-score [3] | composite z-score [4] | composite z-score [5] | composite z-score [6] | composite z-score [7] | composite z-score [8] | composite z-score [9] | composite z-score [10] | composite z-score (Albumin (Bos taurus)) | composite Z-score [11] | composite z-score [12] | composite z-score [13] | composite z-score [14] | composite z-score [15] | composite z-score [16] | composite z-score (Sam68 (KHDRBS1)) | composite z-score [17] | composite z-score [18]
Cc1ccc(S[C@]2(C(=O)NCc3ccccc3)CC(=O)N(Cc3cc(C(F)(F)F)cc(C(F)(F)F)c3)[C@@H]2c2ccc(CO)cc2)cc1 | -0.115 | -0.763 | -0.637 | -0.477 | 0.187 | -0.12 | 0.516 | 0.0538 | -0.712 | -0.302 | 0.737 | 0.3 (inactive) | -0.128 | -0.208 | 0.433 | 1.03 | 1.28 | -1.01 | -0.568 | -0.856
CN(C)CCCC[C@@H]1NC(=O)[C@@H]2C[C@H](C(=O)NCCCCCN)[C@H](c3ccc(O)cc3)N2C1=O | 0.0063 | 0.285 | -0.93 | 1.99 | 1.42 | -0.208 | -0.026 | 0.262 | 0.777 | 1.19 | 0.932 | 0.351 (inactive) | 0.0229 | -0.0478 | 0.462 | 0.984 | 0.443 | 1 | -1.76 | 1.1
CC(=O)n1cc(C(O)C2C=CC3C(=O)N(c4ccccc4)C(=O)C3N2Nc2ccc(C#N)cc2)c2ccccc21 (stereo not given) | 1.48 | -0.41 | -0.125 | 0.449 | -0.577 | 0.155 | 0.385 | 1.02 | 0.557 | 0.645 | 0.938 | -0.187 (inactive) | 0.307 | 0.0753 | 0.798 | 2.7 | 0.53 | 1.31 | -0.776 | 0.876
CCCCN1CC=CC23O[C@@H]4C=CCCOC(=O)C4[C@H]2C(=O)N(CCCO)[C@@H]3C1=O (stereo not given in full) | -0.73 | -1.1 | -0.513 | -0.479 | -0.503 | -0.196 | -0.2 | -0.0784 | -0.643 | -1.13 | -1.13 | -0.941 (inactive) | -0.189 | -0.155 | 0.488 | -0.673 | -0.469 | -0.905 | -0.304 | -1.59
COCC1C2CC[C@H]3C(OCc4ccc(F)cc4C(F)(F)F)OC[C@]4(C)[C@H]3C2=C(CN4C(=O)OC(C)(C)C)[C@H](C)C1COC (stereo not given in full) | 1.37 | -0.386 | -0.13 | 2.61 | 1.37 | 0.0017 | 0.177 | 2.19 | 1.56 | 0.9 | 1.05 | 0.973 (inactive) | 0.202 | 0.214 | 0.698 | 3.39 | 0.63 | 1.2 | -1.12 | 1.13
O=c1cccc(-c2ccc3ccccc3c2)o1 | -0.0853 | 0.0929 | -0.135 | -0.545 | 0.03 | -0.184 | -0.136 | -0.219 | 0.407 | 0.687 | -1.67 | 0.19 (inactive) | -0.0766 | -0.115 | -0.263 | -0.332 | -0.341 | -0.591 | 0.387 | -0.544
Cc1ccc(C(C)CC(O)C2C=CC3C(=O)NC(=O)C3N2Nc2ccccn2)o1 (stereo not given) | 0.0598 | -0.146 | 0.479 | -0.409 | -0.743 | -0.1 | -0.0626 | -0.0863 | 0.773 | -0.0054 | -0.5 | 0.598 (inactive) | 0.237 | -0.106 | 0.887 | 0.305 | 0.149 | 0.259 | 0.676 | -0.336
C=CCN1C(=O)[C@]2(Cc3ccccc31)N=C(c1ccc(OCCCO)cc1)O[C@@H]2c1ccccc1 | 1.41 | -2.74 | 0.319 | 0.731 | -0.313 | 0.219 | -0.108 | 0.431 | 1.75 | 0.152 | -0.171 | 2.13 (inactive) | 0.0562 | 0.121 | 0.253 | 2.37 | 0.339 | 0.965 | 0.569 | 1.08
CCOC(=O)C1=CC[C@@H](c2cccc(Cl)c2)N(S(=O)(=O)c2ccc(C)cc2)[C@H]1c1ccc(C#N)cc1 | 1.41 | -1.95 | 0.838 | 1.55 | 0.736 | 0.0266 | 0.0638 | 0.978 | 1.32 | 1.39 | 1.01 | 0.272 (inactive) | 0.159 | 0.0747 | 0.728 | 2.86 | 0.668 | 1.29 | -0.0727 | 1.11
O=C1OCC=C[C@H]2OC34C=CCN(c5ccc6ccccc6c5)C(=O)[C@H]3N(CCO)C(=O)[C@@H]4[C@@H]12 (stereo not given in full) | -0.589 | -0.727 | -1.99 | -0.245 | 0.716 | -0.152 | 0.191 | 0.0721 | -0.831 | -0.74 | -0.855 | 0.138 (inactive) | -0.172 | -0.115 | 0.804 | 0.174 | -0.532 | -0.873 | -2.08 | -0.681
Cc1ccc(S(=O)(=O)N2CC(C(=O)O)=CCC2c2ccccc2)cc1 (stereo not given) | 0.467 | -0.212 | -1.58 | 0.0207 | 0.52 | 0.173 | 0.0639 | -0.468 | 0.505 | 0.277 | 0.465 | 0.0578 (inactive) | -0.287 | -0.106 | 0.881 | 1.21 | 0.671 | 0.503 | -1.74 | 0.0782
C#C[C@H]1Oc2ccccc2S(=O)(=O)N2CCC[C@@H]12 | -0.137 | -0.871 | 0.533 | -0.982 | -0.495 | -0.169 | 0.0815 | -0.1 | 0.0849 | -0.288 | -1.3 | -0.0662 (inactive) | 0.0026 | -0.0548 | -0.156 | -0.117 | 0.0504 | -0.399 | 0.839 | -1.55
